Measurements as given in PubChem BioAssay.
The source made the active and inactive calls. Unless noted, no rule for the calls is given here.

How the values were obtained:
[1] = compound effects on lung adenocarcinoma cell viability – A549, calcein-AM fluorescence, 48 h, basal, profiling panel (AID 1162); details: higher = more signal; also: test concentration not given here
[2] = compound effects on differentiated 3T3-L1 adipocyte viability – cell-based, 3T3-L1 adipocytes, calcein-AM fluorescence, 48 h, basal, profiling panel (AID 1163); details: 3T3-L1 adipocytes viability, higher = more signal; also: test concentration not given here
[3] = compound effects on hepatocellular carcinoma cell viability – HepG2, calcein-AM fluorescence, 48 h, basal, profiling panel (AID 1164); details: higher = more signal; also: test concentration not given here
[4] = compound effects on multiple myeloma cell viability – MM1S, calcein-AM fluorescence, 48 h, basal, profiling panel (AID 1165); details: higher = more signal;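 also: viability of MM1S multiple myeloma cells under basal unstimulated conditions; test concentration not given here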
[5] = calcein-AM signal in unstimulated myeloma cells – cell-based, calcein-AM fluorescence, 48 h, PK04 Diversity Set, profiling panel (AID 1166); details: RPMI8226 myeloma viability, higher = more signal;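 also: cells grown under basal conditions without added stimulus; test concentration not given here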
[6] = JC-1 mitochondrial signal, unstimulated HepG2 cells – cell-based, JC-1 fluorescence, 24 h, 100 nL compound, profiling panel (AID 1167); details: HepG2 mitochondrial potential, higher = more signal; also: test concentration not given here
[7] = JC-1 mitochondrial signal, unstimulated adipocytes – cell-based, JC-1 fluorescence, 3T3-L1 adipocytes, 24 h, 100 nL compound, profiling panel (AID 1168); details: JC-1 mitochondrial fluorescence, higher = more signal, called active from +8 up or from −8 down; also: test concentration not given here
[8] = JC-1 mitochondrial signal, unstimulated myeloma cells – cell-based, JC-1 fluorescence, RPMI8226, 24 h, 100 nL compound, profiling panel (AID 1169); details: JC-1 mitochondrial potential fluorescence, higher = more signal; also: test concentration not given here
[9] = JC-1 mitochondrial signal, unstimulated MM1S myeloma – cell-based, JC-1 fluorescence, 24 h, 100 nL compound, profiling panel (AID 1170); details: MM1S mitochondrial potential, higher = more signal; also: test concentration not given here
[10] = resazurin metabolic signal in A549 cells – cell-based, resazurin fluorescence, 24 h, PK04 Diversity Set, profiling panel (AID 1171); details: A549 viability, higher = more signal, called active from +8 up or from −8 down; also: test concentration not given here
[11] = resazurin metabolic signal in HepG2 cells – cell-based, resazurin fluorescence, 24 h, PK04 Diversity Set, profiling panel (AID 1172); details: HepG2 viability, higher = more signal; also: test concentration not given here
[12] = budding yeast growth changes without added modifier – OD600, strain BY4716, 24 h, basal condition, primary screen (AID 1173); details: S. cerevisiae BY4716 growth, OD600, 24 h; higher = more signal, called active from +8 up or from −8 down
[13] = viability profiling in MM1S myeloma cells – cell-based, resazurin fluorescence, basal, 24 h, PK04 Diversity Set, profiling panel (AID 1174); details: higher = more signal, called active from +8 up or from −8 down; also: test concentration not given here
[14] = biological target: Dihydroorotate dehydrogenase (quinone), mitochondrial (Plasmodium falciparum (isolate 3D7)) (UniProt Q08210); experiment: inhibition of P. falciparum DHODH – biochemical, C-terminal His tag, absorbance 600 nm, primary screen (AID 1175); details: PfDHODH enzyme, DCIP absorbance 600 nm; higher = more signal, called active from +8 up or from −8 down;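 also: recombinant parasite enzyme with a five histidine tag at its C terminus; test concentration not given here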
Chain of Dihydroorotate dehydrogenase (quinone), mitochondrial (Plasmodium falciparum (isolate 3D7)) (Q08210 whole entry, looked up): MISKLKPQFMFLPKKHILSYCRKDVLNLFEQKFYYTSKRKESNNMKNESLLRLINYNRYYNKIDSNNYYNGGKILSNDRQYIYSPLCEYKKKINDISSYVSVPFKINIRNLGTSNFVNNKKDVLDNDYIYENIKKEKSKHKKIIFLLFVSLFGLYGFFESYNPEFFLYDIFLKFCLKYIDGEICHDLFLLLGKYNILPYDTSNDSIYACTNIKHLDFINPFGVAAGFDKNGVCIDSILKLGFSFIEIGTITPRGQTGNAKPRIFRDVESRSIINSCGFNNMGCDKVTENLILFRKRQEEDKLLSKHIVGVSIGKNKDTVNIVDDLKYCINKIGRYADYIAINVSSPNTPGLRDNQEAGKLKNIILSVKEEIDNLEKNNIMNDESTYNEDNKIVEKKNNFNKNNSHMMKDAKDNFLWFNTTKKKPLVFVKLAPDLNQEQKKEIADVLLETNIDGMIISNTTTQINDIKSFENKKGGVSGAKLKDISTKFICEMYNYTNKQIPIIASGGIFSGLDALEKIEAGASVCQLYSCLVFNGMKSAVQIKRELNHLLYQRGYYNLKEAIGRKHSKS

[15] = inhibition of PAO1 biofilm formation – strain PAO1, LB-PBS medium, absorbance 600 nm, primary screen (AID 1176); also: test concentration not given here; details: P. aeruginosa PAO1 growth/biofilm, A600, 12 h; higher = more signal
[16] = growth modulation of vineyard yeast isolate – strain RM11-1a, OD600, basal, 24 h, primary screen (AID 1177);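 also: cultures grown under basal conditions with no added stressor; test concentration not given here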; details: S. cerevisiae RM11-1a growth, OD600, 24 h; higher = more signal, called active from +8 up or from −8 down
[17] = growth of efflux-deficient E. coli DRC39 – strain DRC39, OD650, 24 h, E. coli filamentation inducers, primary screen (AID 1178);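 also: growth measured as culture turbidity by optical density at 650 nm; test concentration not given here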; details: E. coli DRC39 acrAB, higher = more signal, called active from +8 up or from −8 down
[18] = growth of efflux-deficient E. coli DRC39 – strain DRC39, OD650, 48 h, E. coli filamentation inducers, primary screen (AID 1179);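 also: screen aims at cell division blockers that make cells filament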; details: E. coli DRC39 delta-acrAB growth, higher = more signal, called active from +8 up or from −8 down
[19] = viability profiling in RPMI8226 myeloma cells – cell-based, resazurin fluorescence, basal, 24 h, PK04 Diversity Set, profiling panel (AID 1180); details: higher = more signal;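 also: RPMI8826 multiple myeloma cell line at 5000 cells per well; test concentration not given here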
[20] = biological target: E3 ubiquitin-protein ligase XIAP (Homo sapiens) (UniProt P98170); experiment: small molecules binding XIAP protein – biophysical, small-molecule microarray, fluorescence 635 nm, primary screen (AID 1181); details: higher = more signal;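 also: score merges 667 nm emission and signal to noise over triplicate slides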
Chain of E3 ubiquitin-protein ligase XIAP (Homo sapiens) (P98170 whole entry, looked up): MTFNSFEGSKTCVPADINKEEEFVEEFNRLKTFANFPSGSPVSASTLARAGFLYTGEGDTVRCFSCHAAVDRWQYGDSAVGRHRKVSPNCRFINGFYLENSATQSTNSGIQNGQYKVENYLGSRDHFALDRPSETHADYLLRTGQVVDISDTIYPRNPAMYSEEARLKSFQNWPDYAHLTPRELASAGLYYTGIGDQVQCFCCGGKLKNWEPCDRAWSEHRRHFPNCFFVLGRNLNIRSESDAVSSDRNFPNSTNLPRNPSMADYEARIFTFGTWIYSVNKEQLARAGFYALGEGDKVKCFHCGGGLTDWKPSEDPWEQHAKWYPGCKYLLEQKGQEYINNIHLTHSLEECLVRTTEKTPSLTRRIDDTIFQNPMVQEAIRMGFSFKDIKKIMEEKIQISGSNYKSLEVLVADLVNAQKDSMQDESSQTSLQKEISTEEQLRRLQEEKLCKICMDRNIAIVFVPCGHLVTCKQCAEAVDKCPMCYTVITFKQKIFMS

Row | SMILES | z-score [1] | z-score [2] | z-score [3] | z-score [4] | z-score [5] | z-score [6] | z-score [7] | z-score [8] | z-score [9] | z-score [10] | z-score [11] | z-score [12] | z-score [13] | composite z-score [14] | z-score [15] | z-score [16] | z-score [17] | z-score [18] | z-score [19] | composite z-score [20]
1 | COCCOC(=O)N1C(=O)[C@@]2(c3cc(C#CC4=CCCCC4)ccc31)[C@H](c1ccccc1OCCO)N1[C@H](c3ccccc3)[C@H](c3ccccc3)OC(=O)[C@H]1[C@@H]2C(=O)N1CCN(c2ncccn2)CC1 | -1.17 | 0.956 | 0.195 | -0.118 | -1.92 | 0.259 | 2.14 (inactive) | -0.423 | -1.19 | 0.753 (inactive) | 0.574 | 0.456 (inactive) | 0.411 (inactive) | -0.184 (inactive) | 1.56 (inactive) | 0.756 (inactive) | 0.259 (inactive) | -1.22 (inactive) | 0.0816 | -0.124
2 | [N-]=[N+]=Nc1ccccc1C[C@@]1(C(=O)N2CCOCC2)N=C(c2ccc(OCCCO)cc2)O[C@@H]1c1ccccc1 | 0.239 | -0.231 | 1.01 | -1.92 | -2.57 | 1.02 | 0.752 (inactive) | -1.23 | -0.324 | -1.07 (inactive) | -0.339 | -1.76 (inactive) | -0.967 (inactive) | -0.132 (inactive) | 0.413 (inactive) | -0.0584 (inactive) | 0.37 (inactive) | -0.0378 (inactive) | -0.0984 | -0.09
3 | C=CCNC(=O)[C@@H]1[C@H]2C(=O)O[C@H](c3ccccc3)[C@H](c3ccccc3)N2[C@H](c2ccccc2OCCO)[C@@]12C(=O)Nc1ccc(C#CCC(C(=O)OC)C(=O)OC)cc12 | -0.423 | -0.695 | -0.852 | -3.28 | -4.17 | -1.4 | 2.37 (inactive) | -0.941 | -1.96 | -1.3 (inactive) | -0.679 | 1.59 (inactive) | -8.99 (active) | -25.5 (active) | 2.19 (inactive) | 1.86 (inactive) | 0.108 (inactive) | -0.263 (inactive) | -7.28 | -0.0062
4 | O=C1C[C@]2(c3ccc([N+](=O)[O-])cc3)C(=O)N(C3CC3)c3cc(CO)ccc3[C@H]2N1CC12CC3CC(CC(C3)C1)C2 | 0.207 | 0.368 | -0.67 | 0.352 | -0.947 | -0.148 | -0.837 (inactive) | 0.787 | -1.1 | -0.452 (inactive) | -0.742 | 0.359 (inactive) | -0.118 (inactive) | -3.84 (inactive) | 0.677 (inactive) | 0.866 (inactive) | -0.292 (inactive) | -0.616 (inactive) | 0.0683 | -0.158
5 | O=C(Cc1ccccc1)[C@H]1C2C=CCCC(c3ccccc3)=C2CN1Cc1ccccc1 (stereo not given in full) | 0.128 | 0.169 | 0.436 | 0.743 | 0.602 | 0.655 | 0.122 (inactive) | -0.196 | 0.584 | 0.807 (inactive) | 1.37 | -2.98 (inactive) | 0.806 (inactive) | -0.658 (inactive) | 1.44 (inactive) | -0.546 (inactive) | 1.64 (inactive) | 1.29 (inactive) | 1.08 | -0.441
6 | O=C1C2C=CC(C(O)C3CC=CCC3)N(Nc3ccccc3)C2C(=O)N1c1ccccc1 (stereo not given) | -1.05 | -0.0629 | -1.2 | -1.13 | -1.14 | -2.47 | -0.858 (inactive) | 0.173 | -1.02 | -0.728 (inactive) | -0.868 | -1.22 (inactive) | -1.57 (inactive) | -0.558 (inactive) | 1.18 (inactive) | -0.197 (inactive) | -0.572 (inactive) | -0.658 (inactive) | -1.12 | 0.251
7 | CN1C(=O)C2C=CC(C(O)c3cccn3C)N(Nc3ccc([N+](=O)[O-])cc3[N+](=O)[O-])C2C1=O (stereo not given) | -0.49 | -1.35 | -0.678 | -2.1 | 0.16 | -1.58 | -1.16 (inactive) | 0.647 | -0.0962 | -1.03 (inactive) | -0.929 | 1.1 (inactive) | -1.76 (inactive) | -0.145 (inactive) | 0.667 (inactive) | 0.407 (inactive) | -0.314 (inactive) | -0.119 (inactive) | -1.34 | -0.354
8 | CO[C@H]1O[C@H](CO)[C@@H](OC(=O)Nc2ccccc2)[C@H](OC(=O)c2cc3ccccc3[nH]2)[C@H]1OC(=O)c1cc2ccccc2[nH]1 | -0.14 | 0.544 | 0.131 | -0.294 | -0.939 | 1.12 | 2.46 (inactive) | -0.766 | -0.61 | -2.51 (inactive) | -1.09 | -0.388 (inactive) | -1.59 (inactive) | -0.49 (inactive) | 0.125 (inactive) | -0.643 (inactive) | 1.54 (inactive) | 1.45 (inactive) | -1.64 | 0.246
9 | COC(=O)[C@@H]1N=C(c2ccc(OCCCO)cc2)O[C@@H]1c1ccccc1 | 0.623 | 0.469 | -0.677 | 0.565 | 0.474 | -0.659 | -0.652 (inactive) | 0.278 | -0.241 | 0.331 (inactive) | 1.64 | -2.99 (inactive) | 1.09 (inactive) | -0.103 (inactive) | -0.484 (inactive) | -0.763 (inactive) | 0.714 (inactive) | 0.129 (inactive) | 1.5 | 0.761
